Measured values published in PubChem BioAssay (NCI).
Several values for one entry are separate records, joined by “and”; a condition that tells them apart may be missing. Equal values may be shown once. This is part of a sample that, as a whole, favours compounds with a hit. Of some 83,000 tested, about 20% had one in any assay.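 Cells were grown in 96-well plates and exposed to the test compound at a single concentration for 48 hours; results are reported as percent growth, with values below 10 considered active.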 Activity calls are given as the source filed them.

How the values were obtained:
Assay in all cases: NCI-60 one-dose screen, 48 h (100 = growth as untreated, 0 = no growth, -100 = all killed)
Conditions in all cases: 10 µM
SR leukemia = tested on: SR leukemia
RPMI-8226 leukemia = tested on: RPMI-8226 leukemia
OVCAR-8 ovarian = tested on: OVCAR-8 ovarian
OVCAR-5 ovarian = tested on: OVCAR-5 ovarian
OVCAR-4 ovarian = tested on: OVCAR-4 ovarian
SK-OV-3 ovarian = tested on: SK-OV-3 ovarian
IGROV1 ovarian = tested on: IGROV1 ovarian
OVCAR-3 ovarian = tested on: OVCAR-3 ovarian
HS 578T breast = tested on: HS 578T breast
NCI/ADR-RES ovarian = tested on: NCI/ADR-RES ovarian
T-47D breast = tested on: T-47D breast
BT-549 breast = tested on: BT-549 breast
MDA-MB-435 melanoma = tested on: MDA-MB-435 melanoma
SW-620 colon = tested on: SW-620 colon
MCF7 breast = tested on: MCF7 breast
HCT-116 colon = tested on: HCT-116 colon
HCC-2998 colon = tested on: HCC-2998 colon
KM12 colon = tested on: KM12 colon
MDA-MB-468 breast = tested on: MDA-MB-468 breast

SMILES | growth (SR leukemia) | growth (RPMI-8226 leukemia) | growth (OVCAR-8 ovarian) | growth (OVCAR-5 ovarian) | growth (OVCAR-4 ovarian) | growth (SK-OV-3 ovarian) | growth (IGROV1 ovarian) | growth (OVCAR-3 ovarian) | growth (HS 578T breast) | growth (NCI/ADR-RES ovarian) | growth (T-47D breast) | growth (BT-549 breast) | growth (MDA-MB-435 melanoma) | growth (SW-620 colon) | growth (MCF7 breast) | growth (HCT-116 colon) | growth (HCC-2998 colon) | growth (KM12 colon) | growth (MDA-MB-468 breast)
CC(=O)OC[C@@]1(C)C2CC[C@]3(C)C(CC=C4C5CC(C)(C)CC[C@]5(C(=O)Nc5ccccc5)CC[C@]43C)[C@@]2(C)C[C@@H](OC(C)=O)[C@@H]1OC(C)=O (some centres not stated) | 17% (inactive) | 10.7% (inactive) | 32.7% (inactive) | 81.4% (inactive) | 33.4% (inactive) | 45.2% (inactive) | 45.1% (inactive) | 38.9% (inactive) | 52.3% (inactive) | 31.2% (inactive) | 15.3% (inactive) | 47.7% (inactive) | 45.7% (inactive) | 36.3% (inactive) | 24.4% (inactive) | 25.4% (inactive) | 42.3% (inactive) | 49% (inactive) | -4.16% (active)
CN1CCO/C1=C(/NC(=O)c1ccc(Cl)cc1)[P+](c1ccccc1)(c1ccccc1)c1ccccc1 | 80.9% (inactive) | 24.8% (inactive) | 89% (inactive) | 92.1% (inactive) | 83.3% (inactive) | 106% (inactive) | 59.4% (inactive) | 64.1% (inactive) | 93.7% (inactive) | 103% (inactive) | 66% (inactive) | 90.1% (inactive) | 66.7% (inactive) | 97.1% (inactive) | 62.9% (inactive) | 45.9% (inactive) | 89.1% (inactive) | 64.5% (inactive) | -19.6% (active)
COc1ccc(OC)c(-c2cc(-c3c[nH]c4ccccc34)nc(N)c2C#N)c1 | 8.54% (active) | 6.3% (active) | 6.52% (active) | 15.1% (inactive) | 22.9% (inactive) | 34.3% (inactive) | 15.9% (inactive) | -23.5% (active) | -16.5% (active) | -34.1% (active) | 0.648% (active) | -25.4% (active) | -5.04% (active) | 6.61% (active) | 3.84% (active) | -45.8% (active) | -37.1% (active) | -27.6% (active) | -9.53% (active)
O=C(CSc1nnc(-c2ccc3nc(-c4ccc(Cl)cc4)[nH]c3c2)o1)Nc1ccc(Br)cc1 | 3.26% (active) | 0.539% (active) | -43.5% (active) | 39.5% (inactive) | 16.4% (inactive) | 60.2% (inactive) | 23.2% (inactive) | -15.9% (active) | -16.5% (active) | 10.9% (inactive) | 53.7% (inactive) | -69.8% (active) | -88% (active) | -20.9% (active) | -25% (active) | -61.9% (active) | 28.9% (inactive) | 15.6% (inactive) | -4% (active)
OCCCNc1oc(-c2ccccc2)nc1[P+](c1ccccc1)(c1ccccc1)c1ccccc1 | 1.71% (active) | 4.55% (active) | 8.02% (active) | 26.2% (inactive) | 16.6% (inactive) | -4.9% (active) | -19.4% (active) | -8.66% (active) | -13.3% (active) | 95% (inactive) | 7.19% (active) | -40.5% (active) | 6.46% (active) | 11.5% (inactive) | 0.534% (active) | 7.82% (active) | 2.5% (active) | -45.9% (active) | -41.3% (active)
O=c1[nH]c2ccc(Cl)cc2cc1CSc1ccc(Nc2nccc(-c3ccc4ccccc4c3)n2)cc1 | 88% (inactive) | 69.1% (inactive) | 9.55% (active) | 95% (inactive) | -25.7% (active) | 126% (inactive) | 99.4% (inactive) | -1.45% (active) | 66.2% (inactive) | 59.8% (inactive) | 100% (inactive) | 83.4% (inactive) | 84.7% (inactive) | 17.6% (inactive) | 29.2% (inactive) | 55% (inactive) | 79.6% (inactive) | 53% (inactive) | 15.2% (inactive)
O=C(NC(=S)N1CCN(c2ncnc3c2cnn3-c2ccccc2)CC1)c1ccc(Cl)cc1 | 13.9% (inactive) | 69.1% (inactive) | 38.3% (inactive) | 83.8% (inactive) | 16.5% (inactive) | 41.8% (inactive) | 70.9% (inactive) | 48.1% (inactive) | 32.7% (inactive) | 28.1% (inactive) | 57.2% (inactive) | 63.5% (inactive) | 89.2% (inactive) | 68.9% (inactive) | 38.9% (inactive) | 41.9% (inactive) | 82.6% (inactive) | 87.3% (inactive) | 64.6% (inactive)
O=C(Nc1cccc([N+](=O)[O-])c1)Nc1cccc([N+](=O)[O-])c1 | 88.7% (inactive) | 31.9% (inactive) | 88.7% (inactive) | 94.1% (inactive) | 73.6% (inactive) | 129% (inactive) | 88.6% (inactive) | 60.7% (inactive) | 92.5% (inactive) | 65.4% (inactive) | 40.6% (inactive) | 67.1% (inactive) | 90.3% (inactive) | 87.9% (inactive) | 72.5% (inactive) | 54.4% (inactive) | 88% (inactive) | 70.6% (inactive) | 7.95% (active) and 24.6% (inactive)
